From ChEMBL document CHEMBL4513216, “Probing the Open Global Health Chemical Diversity Library for Multistage-Active Starting Points for Next-Generation Antimalarials” (ACS Infect Dis, 2020) come the findings set out here.

Hit rate of the full screen: of about 69,000 compounds, about 8,600 (12%) showed an effect of 50% or more. What follows is part of a selection rich in strong results, with near analogues and random picks from the rest.

The subject of the test is Plasmodium berghei. The experiment in a line: Screen against P. berghei liver stage (PbLuc), transformed with Luciferase, at 10uM. The note with it: tested at 10 uM. Format: functional, HepG2.
Take `CCCN(CCc1ccccn1)C(=O)Cn1cc(C)cn1`: the INHIBITION is reported as 78.8%. With `CCCN(CCn1c(=O)oc2ccccc21)CC1CC1`, the INHIBITION is reported as 56.3%.

In the case of `COc1c(C)cnc(CN(C)C2CCCCC2)c1C`, the INHIBITION is 72%. As for `Cn1cc(C[C@H]2[C@H](O)CCN2Cc2ccc(F)cc2)cn1`, the INHIBITION turned out to be 57.9%.

Regarding `Cc1noc(C)c1CNCC1COCc2c(-c3ccoc3)nnn2C1` (configuration not stated), the INHIBITION is reported as -16.9%.

Regarding `O=C(CCc1nccs1)N1CCN(c2ccc(Cl)cn2)CC1`, the INHIBITION is 35.3%. `CCN(Cc1ccoc1)C(=O)Nc1ccccc1CN(C)C(C)=O`: the INHIBITION is on record as 6.99%. For the compound `CN(C)c1ccc(NC(=O)c2ccnn2C)nc1`, the INHIBITION is given as -62.7%.

`Cc1nccc([C@@H]2C[C@@H]3CCN(S(=O)(=O)N(C)C)C[C@H]3O2)n1`: the INHIBITION came to 26.3%. Regarding `COc1c(CNCc2ccc(CN(C)C)cc2)c(C)nn1C`, the INHIBITION came to -15.8%.

As for `O=C(Nc1ncn(CC(=O)N2CCCCCC2)n1)C1CCCC1`, the INHIBITION was determined as 2.7%. For `CN(C)C(=O)CCS(=O)(=O)Cc1coc(-c2ccc(F)cc2)n1`, the INHIBITION is -23.4%. Under `OCc1cc2ccccc2nc1N1CCCCC1` stands 53.1%. `CC(C)=CCCC(C)CN1CCC(n2cc(CO)nn2)CC1` (configuration not stated): the INHIBITION was -109%.

With `COc1c(C)cnc(CSc2nnc(NC3CC3)s2)c1C`, the INHIBITION worked out at 57.7%. The result for `CC(C)CN1CC[C@@H]2[C@H](CC1)N(C(=O)c1ccccc1)CCS2(=O)=O` reads 36.9%; that for `CC(C)c1nc(CN(C)C2CCN(Cc3nnc(C4CC4)o3)C2)no1` (configuration not stated), -25.9%.

As to `CS(=O)(=O)N1CCOCC2(CCN(Cc3ccoc3)CC2)C1`, the INHIBITION was 35.5%. Regarding `CS(=O)(=O)N[C@@H]1CCN(Cc2cccs2)[C@H]1Cc1cccnc1`, the INHIBITION is reported as -21.4%. For the compound `Cc1cc(N[C@H]2CCCN(Cc3ccccc3)C2)n2nc(C)cc2n1`, the INHIBITION was found to be 63.7%. For `O=C(N1CCCC1)N1CCOCC2(CCN(Cc3cccs3)C2)C1` (configuration not stated), the INHIBITION is on record as 66.8%. Under `O=C(CCNc1ncccn1)N1CCC(Nc2cccnn2)CC1` stands 0.411%; under `Cc1csc(C2CCCCN2C(=O)c2cc(C3CC3)[nH]n2)n1` (configuration not stated), 13.6%. Regarding `COc1ccccc1C(=O)N(C)Cc1nnc2ccccn12`, the INHIBITION is given as -81.1%. `CCNC(=O)N(C)C(c1cccnc1)C(C)C` (configuration not stated): the INHIBITION was found to be 63.5%.

In the case of `CCC1CCCCN1Cc1nc2c(cnn2C)c(=O)[nH]1` (configuration not stated), the INHIBITION was 25.1%. For `Cn1nc(C2CCN(C(=O)CCN3CCOCC3)CC2)c2cccnc21`, the INHIBITION was found to be 32.8%. In the case of `COc1cccc(CC(=O)N2CCCC(n3nc(C)cc3C)C2)c1` (configuration not stated), the INHIBITION came to 5.03%. On to `Cc1nccn1CCN(C)c1nc(-c2cccnc2)nc2c1CCNC2`, for which the INHIBITION worked out at -1.25%. On to `Cc1cccc(CN2C[C@H]3CCC[C@@]3(COCc3csc(C)n3)C2)n1`, for which the INHIBITION is -28.2%. Consider `Cc1ccccc1N1CCN(C(=O)CCc2nncn2C)C(C)C1` (configuration not stated), for which the INHIBITION is given as 8.38%.

On to `COc1cccc(C(=O)NCc2ccccc2S(=O)(=O)N(C)C)c1`, for which the INHIBITION was 45.2%. The result for `CC(C(=O)NCc1ccnc(OCC(F)(F)F)c1)n1cncn1` (configuration not stated) reads -18.2%. In the case of `CCN(CC1COc2ccccc2O1)C(=O)CCn1cncn1` (configuration not stated), the INHIBITION is reported as -4.4%. As to `O=C1COc2ccc(Cl)cc2CN1CC1CC1`, the INHIBITION was determined as -8.66%. Turning to `Cc1cc(C(F)(F)F)c2c(=O)n(Cc3cc(C)on3)n(C)c2n1`, the INHIBITION is listed as 42.1%. As to `COc1ccc(CN2CCCCCC2c2cccs2)c(OC)c1` (configuration not stated), the INHIBITION stood at 10.2%.

As for `Cc1nc(Nc2nnc(C)s2)cc(C2CCCN2S(C)(=O)=O)n1` (configuration not stated), the INHIBITION turned out to be 6.32%. Take `CCOc1cc(C)nc(N2CCN(Cc3nccn3C)CC2)n1`: the INHIBITION is reported as 12.2%. With `CS(=O)(=O)N1CCCC1Cn1cccn1` (configuration not stated), the INHIBITION is 20.8%. In the case of `CCc1[nH]c2c(CNc3cncc(C(=O)N(C)C)n3)cc(F)cc2c1C`, the INHIBITION worked out at 47.2%. Regarding `COC(=O)c1sc(NCc2ccc(N3CCC(O)CC3)c(F)c2)nc1Cl`, the INHIBITION was determined as 91.2%. The result for `Cn1cc(NCCOc2ccc(F)cc2)cn1` reads 8.09%; that for `CCc1nccn1CC(=O)N1CCN(C2CCc3ccccc3C2)CC1` (configuration not stated), 57.9%; that for `Cc1cccc(C)c1NC(=O)NCC1CCCN(C2CCOCC2)C1` (configuration not stated), -15%.

On to `Cn1cc(C(=O)CC2CCCN2C(=O)c2ccncc2F)cn1` (configuration not stated), for which the INHIBITION was found to be 10%. For the compound `CC(C)N1CCN(C(=O)c2[nH]nnc2Nc2ccccc2F)CC1`, the INHIBITION is recorded as 4.35%. In the case of `CN(C)C[C@H]1OC[C@@H]2CCN(S(=O)(=O)c3ccccc3)C[C@@H]21`, the INHIBITION is 26.7%. With `CC(CN1CCC2(CC1)N=C(N(C)C)NC2=O)c1ccccc1` (configuration not stated), the INHIBITION is 0.825%. With `O=C1COc2cc(C(=O)N3CCCC(n4cccn4)C3)ccc2N1` (configuration not stated), the INHIBITION is listed as -24.2%. As for `CCc1c(-c2ccccc2)nc2c(c(C)c(C)n2CCN(C)C)c1N`, the INHIBITION was 45%. Consider `CC(C)c1nn(C)c(N(C)C)c1CNCc1cccc2cccnc12`, for which the INHIBITION is recorded as 19.283%. As for `Cc1cnn(CC(C)NCc2cc(=O)n3ccccc3n2)c1` (configuration not stated), the INHIBITION turned out to be 89.6%. With `CC(=O)c1ccc(CNC(=O)c2cc(C)nn2C)nc1C`, the INHIBITION stood at -34%. Regarding `COCC(=O)N1CCN(S(=O)(=O)c2ccccc2)[C@@H](C(=O)OC)C1`, the INHIBITION worked out at -33%.

As for `COCCC(=O)N1CCCC1c1nc(O)cc(C(C)C)n1` (configuration not stated), the INHIBITION stood at 23.2%. Take `CC(C)COC(C)C(=O)NCc1ccccc1` (configuration not stated): the INHIBITION was -10.1%. Turning to `CC(NC(=O)NCCCc1n[nH]c(N)c1C#N)c1ccccc1` (configuration not stated), the INHIBITION was 31%. As to `CCOC(=O)CCNC(=O)c1cc(Cl)cc2cccnc12`, the INHIBITION was 30.5%. Consider `Cc1nc(C2(O)CCCNCC2)sc1CCOc1ccc(Cl)cc1` (configuration not stated), for which the INHIBITION stood at 73.9%. Under `O=C(Cc1ccc(F)cc1)NCCNc1cc(N2CCCC2)cnn1` stands 34.6%; under `Cc1nn(C)c2ncnc(NCC(O)CN3CCCCC3)c12` (configuration not stated), 7.3%; under `COC(=O)C(NC(=O)c1cc(F)cc(F)c1)c1cccnc1` (configuration not stated), 55.4%.

As for `COCCc1noc(CN2CCCC2Cn2nc(C)nc2C)n1` (configuration not stated), the INHIBITION was 64.8%. Turning to `COc1ccc(C)cc1C(C)NC(=O)Cn1ccc(=O)n(C)c1=O` (configuration not stated), the INHIBITION amounted to -25.9%. In the case of `CN(Cc1ccc2c(c1)OCCO2)C(=O)NCCc1cnn(C)c1`, the INHIBITION turned out to be 47.6%. For `O=C(c1cc(F)ccc1F)C1CCN(C(=O)c2ccco2)CC1`, the INHIBITION is given as -98.8%. Consider `c1cnc(NC2COC3(CCN(Cc4cccs4)CC3)C2)nc1` (configuration not stated), for which the INHIBITION was determined as -23.8%. As to `CN1C[C@H](c2ccccc2)[C@H]2CN(C(=O)Cc3ccc(O)cc3)CC[C@H]21`, the INHIBITION is reported as 27.35%. On to `O=C(NCCCn1cccn1)c1nnc2ccccc2n1`, for which the INHIBITION turned out to be 37.9%. The result for `CC(C)Cc1cc(C(=O)NC(C)C)[nH]n1` reads 50.8%; that for `CN1CCC(c2n[nH]c(=O)n2-c2cccc(Cl)c2)CC1`, 14.1%.
